# From the supplement of paper PMC8728848
# Shown is part of a subset that was picked to be rich in the strongest signals.
# Tests used:
# Experiment in all cases: glycan array binding signal (z-score within array); higher = stronger binding
# Conditions in all cases: glycan notation: IUPAC condensed, linker removed
# [1] = molecular target: Fuc(a1-3)[Gal(b1-4)]GlcNAc
# Procedure, shortened: (§1)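 The Consortium for Functional Glycomics database supplied 3228 glycan arrays, of which those lacking an available protein sequence were dropped. The binding signal, a within-array Z-score, was averaged across arrays of the same protein sequence and across linkers. Negative scores can be read as non-binding.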
# [2] = molecular target: Fuc(a1-3)[Gal3S(b1-4)]GlcNAc
# Procedure, shortened: as §1
# Gal(a1-2)Gal = molecular target: Gal(a1-2)Gal
# Procedure, shortened: as §1
# Gal(b1-2)Gal = molecular target: Gal(b1-2)Gal
# Procedure, shortened: as §1
# [3] = molecular target: Gal3S(b1-3)[Fuc(a1-4)]GlcNAc
# Procedure, shortened: as §1
# Glc(b1-4)Glc = molecular target: Glc(b1-4)Glc
# Procedure, shortened: as §1
# [4] = molecular target: GlcNAc(a1-6)Gal(b1-4)GlcNAc
# Procedure, shortened: as §1
# GlcNAc(b1-3)GalNAc = molecular target: GlcNAc(b1-3)GalNAc
# Procedure, shortened: as §1
# [5] = molecular target: GlcNAc(b1-4)[GlcNAc(b1-6)]GalNAc
# Procedure, shortened: as §1
# [6] = molecular target: Man(a1-2)Man(a1-2)Man(a1-3)[Man(a1-2)Man(a1-3)[Man(a1-2)Man(a1-6)]Man(a1-6)]Man(b1-4)GlcNAc(b1-4)GlcNAc
# Procedure, shortened: as §1
# [7] = molecular target: Man(a1-2)Man(a1-2)Man(a1-3)[Man(a1-2)Man(a1-6)[Man(a1-3)]Man(a1-6)]Man(b1-4)GlcNAc(b1-4)GlcNAc
# Procedure, shortened: as §1
# [8] = molecular target: Man(a1-2)Man(a1-3)[Man(a1-6)]Man(a1-6)[Man(a1-2)Man(a1-3)]Man(b1-4)GlcNAc(b1-4)GlcNAc
# Procedure, shortened: as §1
# [9] = molecular target: Man(a1-3)[Man(a1-6)]Man(a1-6)[Man(a1-3)]Man(b1-4)GlcNAc(b1-4)GlcNAc
# Procedure, shortened: as §1
# [10] = molecular target: Man(a1-3)[Man(a1-6)]Man(b1-4)GlcNAc(b1-4)GlcNAc
# Procedure, shortened: as §1
# [11] = molecular target: Neu5Ac(a2-3)Gal(b1-3)[Fuc(a1-4)]GlcNAc
# Procedure, shortened: as §1
# [12] = molecular target: Neu5Ac(a2-3)[GalNAc(b1-4)]Gal(b1-4)Glc
# Procedure, shortened: as §1
# [13] = molecular target: Neu5Ac(a2-6)GalNAc(b1-4)GlcNAc
# Procedure, shortened: as §1
# [14] = molecular target: Neu5Ac(a2-8)Neu5Ac(a2-3)[GalNAc(b1-4)]Gal(b1-4)Glc
# Procedure, shortened: as §1
# [15] = molecular target: Fuc(a1-2)[GalNAc(a1-3)]Gal(b1-4)GlcNAc
# Procedure, shortened: as §1
# Gal(a1-3)Gal(b1-3)Glc = molecular target: Gal(a1-3)Gal(b1-3)Glc
# Procedure, shortened: as §1
# [16] = molecular target: Gal(a1-3)Gal(b1-4)[Fuc(a1-3)]GlcNAc
# Procedure, shortened: as §1
# Gal(a1-4)Gal(b1-4)Gal = molecular target: Gal(a1-4)Gal(b1-4)Gal
# Procedure, shortened: as §1
# Gal3S(b1-3)GlcNAc = molecular target: Gal3S(b1-3)GlcNAc
# Procedure, shortened: as §1
# Gal6S(b1-4)Glc = molecular target: Gal6S(b1-4)Glc
# Procedure, shortened: as §1
# GlcA(b1-3)Gal = molecular target: GlcA(b1-3)Gal
# Procedure, shortened: as §1
# GlcA(b1-6)Gal = molecular target: GlcA(b1-6)Gal
# Procedure, shortened: as §1
# [17] = molecular target: GlcNAc(b1-3)[GlcNAc(b1-6)]GlcNAc
# Procedure, shortened: as §1
# [18] = molecular target: GlcNAc(b1-4)GlcNAc(b1-4)GlcNAc(b1-4)GlcNAc(b1-4)GlcNAc
# Procedure, shortened: as §1
# [19] = molecular target: Neu5Ac(a2-3)Gal(b1-4)[Fuc(a1-3)]GlcNAc
# Procedure, shortened: as §1
# [20] = molecular target: Neu5Ac(a2-3)Gal(b1-4)[Fuc(a1-3)]GlcNAc(b1-3)Gal
# Procedure, shortened: as §1
# [21] = molecular target: Neu5Ac(a2-3)GalNAc(b1-4)GlcNAc
# Procedure, shortened: as §1
# [22] = molecular target: Neu5Ac(a2-3)[Neu5Ac(a2-6)]GalNAc
# Procedure, shortened: as §1
# [23] = molecular target: Neu5Ac(a2-6)Gal(b1-4)GlcNAc(b1-3)Gal(b1-4)[Fuc(a1-3)]GlcNAc(b1-3)Gal(b1-4)[Fuc(a1-3)]GlcNAc
# Procedure, shortened: as §1
# Neu5Ac(a2-6)GalNAc = molecular target: Neu5Ac(a2-6)GalNAc
# Procedure, shortened: as §1
# [24] = molecular target: Fuc(a1-2)[GalNAc(a1-4)]Gal(b1-4)GlcNAc
# Procedure, shortened: as §1
# Gal(a1-4)Gal(b1-4)GlcNAc = molecular target: Gal(a1-4)Gal(b1-4)GlcNAc
# Procedure, shortened: as §1
# [25] = molecular target: Gal(b1-3)GlcNAc(b1-3)Gal(b1-4)Glc
# Procedure, shortened: as §1
# [26] = molecular target: Gal(b1-4)GlcNAc(b1-3)GalNAc
# Procedure, shortened: as §1
# [27] = molecular target: Gal(b1-4)GlcNAc(b1-6)[Gal(b1-3)]GalNAc
# Procedure, shortened: as §1
# Gal3S(b1-4)Glc = molecular target: Gal3S(b1-4)Glc
# Procedure, shortened: as §1
# GalNAc(b1-4)GlcNAc = molecular target: GalNAc(b1-4)GlcNAc
# Procedure, shortened: as §1
# [28] = molecular target: GlcNAc(b1-2)Gal(b1-3)GalNAc
# Procedure, shortened: as §1
# [29] = molecular target: GlcNAc(b1-4)GlcNAc(b1-4)GlcNAc
# Procedure, shortened: as §1
# [30] = molecular target: Neu5Ac(a2-3)Gal(b1-3)[Neu5Ac(a2-3)Gal(b1-4)]GlcNAc
# Procedure, shortened: as §1
# [31] = molecular target: Neu5Ac(a2-6)Gal(b1-4)GlcNAc(b1-3)Gal(b1-4)GlcNAc
# Procedure, shortened: as §1
# [32] = molecular target: Neu5Gc(a2-3)Gal(b1-3)GlcNAc
# Procedure, shortened: as §1
binder,measurement,setting,value
"FBG2 (Homo sapiens), Q9NRD1 (protein) MDAPHSKAALDSINELPENILLELFTHVPARQLLLNCRLVCSLWRDLIDLMTLWKRKCLREGFITKDWDQPVADWKIFYFLRSLHRNLLRNPCAEEDMFAWQIDFNGGDRWKVESLPGAHGTDFPDPKVKKYFVTSYEMCLKSQLVDLVAEGYWEELLDTFRPDIVVKDWFAARADCGCTYQLKVQLASADYFVLASFEPPPVTIQQWNNATWTEVSYTFSDYPRGVRYILFQHGGRDTQYWAGWYGPRVTNSSIVVSPKMTRNQASSEAQPGQKHGQEEAAQSPYRAVVQIFPPPVTIQQWNNATWTEVSYTFSDYPRGVRYILFQHGGRDTQYWAGWYGPRVTNSSIVVSPKMTRNQASSEAQPGQKHGQEEAAQSPYRAVVQI",glycan array binding signal (z-score),[1],-0.537
same,glycan array binding signal (z-score),[2],-0.236
same,glycan array binding signal (z-score),Gal(a1-2)Gal,-0.526
same,glycan array binding signal (z-score),Gal(b1-2)Gal,-0.363
same,glycan array binding signal (z-score),[3],1.01
same,glycan array binding signal (z-score),Glc(b1-4)Glc,-0.116
same,glycan array binding signal (z-score),[4],-0.895
same,glycan array binding signal (z-score),GlcNAc(b1-3)GalNAc,-0.923
same,glycan array binding signal (z-score),[5],-0.787
same,glycan array binding signal (z-score),[6],3.27
same,glycan array binding signal (z-score),[7],3.69
same,glycan array binding signal (z-score),[8],3.61
same,glycan array binding signal (z-score),[9],4.08
same,glycan array binding signal (z-score),[10],3.91
same,glycan array binding signal (z-score),[11],-0.752
same,glycan array binding signal (z-score),[12],-0.116
same,glycan array binding signal (z-score),[13],-0.582
same,glycan array binding signal (z-score),[14],-0.018
"TIM-1 (Mus musculus), AAL35774 (protein) MNQIQVFISGLILLLPGAVDSYVEVKGVVGHPVTLPCTYSTYRGITTTCWGRGQCPSSACQNTLIWTNGHRVTYQKSSRYNLKGHISEGDVSLTIENSVESDSGLYCCRVEIPGWFNDQKVTFSLQVKPEIPTRPPTRPTTTRPTATGRPTTISTRSTHVPTSIRVSTSTPPTSTHTWTHKPEPTTFCPHETTAEVTGIPSHTPTDWNGTVTSSGDTWSNHTEAIPPGKPQKNPTKGFYVGICIAALLLLLLVSTVAITRYILMKRKSASLSVVAFRVSKIEALQNAAVVHSRAEDNIYIVEDRP",glycan array binding signal (z-score),[15],-0.268
same,glycan array binding signal (z-score),Gal(a1-3)Gal(b1-3)Glc,-0.335
same,glycan array binding signal (z-score),[16],2.6
same,glycan array binding signal (z-score),Gal(a1-4)Gal(b1-4)Gal,1.46
same,glycan array binding signal (z-score),Gal3S(b1-3)GlcNAc,-0.247
same,glycan array binding signal (z-score),Gal6S(b1-4)Glc,-0.128
same,glycan array binding signal (z-score),GlcA(b1-3)Gal,2.46
same,glycan array binding signal (z-score),GlcA(b1-6)Gal,2.12
same,glycan array binding signal (z-score),[17],-0.61
same,glycan array binding signal (z-score),[18],1.29
same,glycan array binding signal (z-score),[19],-0.451
same,glycan array binding signal (z-score),[20],-0.414
same,glycan array binding signal (z-score),[21],-0.411
same,glycan array binding signal (z-score),[12],-0.433
same,glycan array binding signal (z-score),[22],0.386
same,glycan array binding signal (z-score),[23],-0.125
same,glycan array binding signal (z-score),Neu5Ac(a2-6)GalNAc,-0.529
CGL3 (Coprinopsis cinerea) (protein) MGHHHHHHHHSGFHILRLESTVDLSEPLKDNGIIVFQSDKLDLEPSPNLGPTGIDNTNVNLINAKGDVLLHIGIRRRENAFVFNSIPYGESRGPEERIPLEGTFGDRRDPSITVFDHPDRYQIMIDYKTVYYYKKRLEGRCEKVSYKINEGQTPPFSDVLGVTVLYFANVMPRAN,glycan array binding signal (z-score),[24],-0.216
same,glycan array binding signal (z-score),Gal(a1-4)Gal(b1-4)GlcNAc,-0.049
same,glycan array binding signal (z-score),[25],2.51
same,glycan array binding signal (z-score),[26],-0.201
same,glycan array binding signal (z-score),[27],-0.193
same,glycan array binding signal (z-score),Gal3S(b1-4)Glc,0.022
same,glycan array binding signal (z-score),GalNAc(b1-4)GlcNAc,6.64
same,glycan array binding signal (z-score),[28],-0.197
same,glycan array binding signal (z-score),[29],8.4
same,glycan array binding signal (z-score),[30],-0.222
same,glycan array binding signal (z-score),[31],-0.21
same,glycan array binding signal (z-score),[14],-0.128
same,glycan array binding signal (z-score),[32],-0.191
